In general, AC50 refers to the concentration at which the activity in the assay is half-maximal.

Among all 16,000 compounds or so, about 2,600 (16%) were called active. About 20% were inconclusive and are not listed. The call rests on the fitted dose curve; in most records, active means well fitted curve in the direction sought with a large enough effect; inconclusive means small, poorly fitted or top-dose-only effect, or effect the other way; inactive means no such curve, though single readings can be large or run the other way. Only a sample is shown. Some structures have more than one record in an assay (separate samples or runs), and their calls can disagree.

For 93 molecules, activity, negative = inhibition and AC50 results are on record in PubChem BioAssay AID1851 (National Center for Advancing Translational Sciences (NCATS), 2009).
On the % scale 0 is the no-effect control and ±100 the full control effect.

The target in the assay is Cytochrome P450 2D6 (Homo sapiens) (UniProt P10635). Put plainly: Cytochrome panel assay with activity outcomes. To be noted: recombinant CYP, pro-luciferin dealkylation, luminescence, p450-cyp2d6; series mostly up to 57.1 µM.
Cytochrome P450 2D6 (Homo sapiens), sequence (P10635 whole entry, looked up): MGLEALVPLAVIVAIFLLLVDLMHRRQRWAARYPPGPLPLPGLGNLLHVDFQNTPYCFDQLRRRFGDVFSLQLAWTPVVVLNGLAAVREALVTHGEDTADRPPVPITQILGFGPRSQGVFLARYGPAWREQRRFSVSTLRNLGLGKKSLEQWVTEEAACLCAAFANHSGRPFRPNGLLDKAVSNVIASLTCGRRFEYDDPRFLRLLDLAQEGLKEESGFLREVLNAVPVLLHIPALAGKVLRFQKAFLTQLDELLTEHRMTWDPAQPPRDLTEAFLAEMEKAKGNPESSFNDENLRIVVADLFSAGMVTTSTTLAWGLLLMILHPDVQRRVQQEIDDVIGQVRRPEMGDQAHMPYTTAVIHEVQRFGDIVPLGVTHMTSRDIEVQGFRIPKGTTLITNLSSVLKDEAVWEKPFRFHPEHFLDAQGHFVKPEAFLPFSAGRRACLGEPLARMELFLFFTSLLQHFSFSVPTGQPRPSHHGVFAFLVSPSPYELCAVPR
In the case of `CCN1C(=O)[C@H]2[C@H]3[C@H](O)[C@H](O)C/C(=N/OC[C@@H](O)[C@H]4O[C@H]5OC(C)(C)O[C@H]5[C@@H]4O)[C@@H]3CC[C@@H]2C1=O`, the activity, negative = inhibition was 7.29% [at 11.4 µM] (inactive).

Regarding `C[C@@H]1CCC[C@H](C)N1NC(=O)c1ccc(Cl)c(S(N)(=O)=O)c1`, the AC50 result is “inactive”.

As for `COC(=O)Nc1nc2ccc(SC(C)C)cc2[nH]1`, the AC50 entry is “inactive”.

Turning to `C[C@]1(C2CCCC2)Cc2cc(OCC(=O)O)c(Cl)c(Cl)c2C1=O`, the AC50 entry is “inactive”.

Regarding `Cc1cc(NCCO)c2ccccc2n1`, the AC50 entry was “inactive”.

For `CCOC(=O)C1=C(C)C(c2ccccc2OC)NC(=S)N1` (stereo not drawn), the AC50 entry was “inactive”.

For `CSc1nsc(SC)c1C(=O)Nc1ccc(C)cc1`, the AC50 is 10 µM (active).

Take `COC(=O)CSc1nnc(-c2ccccc2OC)n1-c1ccc(C)cc1`: the AC50 result is “inactive”.

With `O=C(NC(=S)Nc1cccc(Cl)c1N1CCCCC1)c1cccs1`, the AC50 result was “inactive”.

On to `O=C(NCCNC[C@@H](O)COc1ccc(O)cc1)N1CCOCC1`, for which the AC50 entry was “inactive”.

For the molecule `CO[C@@H](C(C)C)[C@@H](C)[C@@H]1OC(=O)C[C@@H]1O`, the activity, negative = inhibition was -14.8% [at 11.4 µM] (inactive).

For the molecule `O=C(O)CCc1ccc(-c2ccccc2)[nH]1`, the activity, negative = inhibition was 3.02% [at 11.4 µM] (inactive).

On to `O=C(Nc1cccc(Cl)c1)Nn1cnnc1`, for which the activity, negative = inhibition is 8.42% [at 11.4 µM] (inactive).

As to `CCC/C=C(\CCC)C(NC(=O)c1cccs1)c1ccc(C(F)(F)F)cc1` (stereo not drawn), the AC50 result was “inactive”.

Consider `CCn1c(SCC(=O)OC)nnc1C1CCCCC1`, for which the AC50 result is “inactive”.

As for `CC1(C)O[C@@H]2C[C@H]3[C@H]4C[C@H](F)C5=CC(=O)CC[C@]5(C)[C@@H]4[C@H](O)C[C@]3(C)[C@]2(C(=O)CO)O1`, the AC50 entry was “inactive”.

Turning to `O=C1N=C2SCCN2/C1=C\c1c(Cl)cccc1Cl`, the AC50 entry is “inactive”.

As for `CC(=O)Nc1nnc(S(N)(=O)=O)s1`, the AC50 entry is “inactive”.

Regarding `CSCC[C@@H]1NC(=O)C/C=C\[C@@H](C)COC(=O)[C@H](C)COC1=O`, the activity, negative = inhibition was 10.5% [at 11.4 µM] (inactive).

As for `Cc1ccccc1-c1cncnc1NCc1cccnc1`, the AC50 was 15.8 µM (active).

Take `CCCC(=O)Nc1nc(C(=O)OCC)cs1`: the AC50 result is “inactive”.

Turning to `CC1(C)Cc2c(sc3nc(-c4ccccc4)n(N)c(=O)c23)CO1`, the AC50 entry was “inactive”.

In the case of `CCCC[C@@H]1C[C@H]1C(NC(=O)Cc1ccccc1)c1ccc(-c2ccccc2)cc1` (stereo partly drawn), the AC50 entry is “inactive”.

For `O=C1CCN(S(=O)(=O)c2ccccc2)N1`, the AC50 entry was “inactive”.

In the case of `CCN(/C=N/c1sc2c(c1C#N)CCCCC2)CC`, the AC50 entry is “inactive”.

`CCN(CC(=O)NCc1cccs1)S(=O)(=O)c1ccc(C(C)C)cc1`: the half-maximal activity concentration (AC50) was 3.55 µM (active).

`O=C(Nc1cccc(Cl)c1)N1CCN2C(=O)c3ccccc3C12c1ccccc1` (stereo not drawn): the AC50 was 10 µM (active).

Take `N#Cc1nc(-c2cccs2)oc1NCc1ccccc1`: the AC50 is 4.47 µM (active).

For the molecule `C=CCOc1cccc(/C=N/NC(=O)C(=O)NCc2ccco2)c1`, the AC50 entry was “inactive”.

`C=CCN(CC=C)CC(O)Cn1c2ccccc2c2ccccc21` (stereo not drawn): the AC50 was 0.224 µM (active).

For `CCc1nc(N2CCC3(CC2)OCCO3)c2nnn(Cc3ccccc3Cl)c2n1`, the AC50 entry is “inactive”.

`COc1ccc(/C=N/NC(=O)c2ccn[nH]2)cc1COc1ccc(F)cc1`: the AC50 entry is “inactive”.

For `Cc1ccc(N=Cc2nc(/C=C/c3cccc([N+](=O)[O-])c3)oc2O)cc1`, the AC50 entry is “inactive”.

Regarding `O=C(Nc1cc(C(F)(F)F)ccc1-n1cncn1)c1ccc(Br)cc1`, the AC50 result was “inactive”.

Consider `O=C(O)C(Cc1cccs1)C(=O)O`, for which the activity, negative = inhibition is 21.5% [at 11.4 µM] (inactive).

Turning to `CC(C)Oc1ccc(CNC(=O)CC(c2ccccc2)c2cc(Cl)ccc2O)cc1` (stereo not drawn), the AC50 is 14.1 µM (active).

For `O=C1CSC2(CCN(CCCN3c4ccccc4Sc4ccc(Cl)cc43)CC2)N1`, the AC50 is 0.631 µM (active).

Consider `CCC[C@H](Sc1nc(N)nc2nc[nH]c12)C(=O)O`, for which the activity, negative = inhibition was 1.31% [at 11.4 µM] (inactive).

Consider `CCCCCCCC/C=C\CCCCCCCC(=O)NCCc1ccc(O)c(O)c1`, for which the AC50 entry is “inactive”.

Consider `Cc1ccc(-c2c(C)sc(NC(=O)C3C4CCC(O4)C3C(=O)O)c2C(=O)OC(C)C)cc1` (stereo not drawn), for which the AC50 entry was “inactive”.

`COC(=O)Cn1cc(/C=N/NC(=O)c2ccc(C#N)cc2F)c2ccccc21`: the AC50 entry was “inactive”.

Take `CCCc1nnc(NC(=O)CCC(=O)NCc2ccccc2OC)s1`: the AC50 entry is “inactive”.

For `Cc1snc(SCC(=O)N/N=C(\N)COc2cccc(C(F)(F)F)c2)c1C#N`, the AC50 entry was “inactive”.

On to `Cc1nc2cccc([N+](=O)[O-])c2n1CCCN(C)C`, for which the activity, negative = inhibition was 3.67% [at 11.4 µM] (inactive).

In the case of `CN(C)CCCO[C@H]1[C@@H]2OC(C)(C)O[C@@H]2O[C@@H]1[C@H](O)CO`, the AC50 result is “inactive”.

As to `C[C@@H](c1ccccc1)N1C(=O)[C@H]2[C@H]3[C@H](O)[C@H](O)C/C(=N/OCc4ccccc4)[C@H]3CC[C@@H]2C1=O`, the activity, negative = inhibition was 6.68% [at 11.4 µM] (inactive).

Regarding `COCCn1c(=O)c(-c2cccs2)nc2cnc(N3CCN(C)CC3)nc21`, the AC50 result is “inactive”.

Turning to `COc1ccc(OCc2nnc(SCC(=O)N3c4ccccc4Sc4ccc(Cl)cc43)o2)cc1`, the AC50 entry is “inactive”.

Take `Cc1ccc2cc(CCNC(=O)c3ccc(Br)o3)c(=O)[nH]c2c1`: the AC50 entry was “inactive”.

Regarding `CC(C)NC[C@H](O)c1ccc2ccccc2c1`, the AC50 was 3.16 µM (active) and inactive.

With `COc1cccc(-c2nc(NC3CCNCC3)c3ccccc3n2)c1`, the AC50 result is “inactive”.

As for `Cc1nn(-c2ccc(F)cc2)c(C)c1NS(=O)(=O)c1ccc2ccccc2c1`, the AC50 was 11.2 µM (active).

`CCc1ccc(-c2ccc(C(=O)C(F)(F)F)[nH]2)cc1`: the AC50 result is “inactive”.

In the case of `CCC(C)Nc1c([N+](=O)[O-])cc(C)cc1[N+](=O)[O-]` (stereo not drawn), the AC50 entry is “inactive”.

Take `C/C(=N\NC(=O)c1ccc(Cl)cc1)c1cccc(NC(=O)C(C)C)c1`: the AC50 entry was “inactive”.

Take `CCC(=O)c1ccc(OCC(O)CN(CCc2ccccc2)Cc2ccccc2)cc1` (stereo not drawn): the AC50 is 1 µM (active).

Turning to `N[C@@H](Cc1ccc(O)c(O)c1)C(=O)O`, the AC50 entry was “inactive”.

On to `CS(=O)(=O)N1CCC2(CCCN(c3ncccn3)C2)CC1`, for which the AC50 is 15.8 µM (active).

For the molecule `Cc1cccc(CNc2ncnc3ccc(-c4ccc5c(c4)OCO5)cc23)c1`, the AC50 is 0.501 µM (active).

In the case of `CC(C)Oc1ccc2c(=O)c3cc(C(=O)O)ccc3oc2c1`, the AC50 result was “inactive”.

On to `COc1ccc(-n2c(C)n[nH]c2=O)cc1`, for which the AC50 entry was “inactive”.

For `CCOc1ccc(C2=[N+]([O-])C(C)(C)N(O)C2(C)C)cc1`, the AC50 entry is “inactive”.

With `Cc1ccc(C(=O)c2cn(-c3ccc(F)c(Cl)c3)nn2)cc1`, the AC50 entry is “inactive”.

For `CCOC(=O)c1cncc(C(=O)O)c1`, the AC50 entry was “inactive”.

For `COc1ccc2nc3oc(C(=O)NCc4cccs4)cc3cc2c1`, the AC50 entry was “inactive”.

`COc1ccccc1NC(=O)CN1CCN(C2c3ccccc3-c3ccccc32)CC1`: the AC50 is 0.0251 µM (active).

For `CCc1cc2c(nc1CC)CCN(CC/C(C)=N/O[C@@H](C)c1cn([C@H](CO)Cc3ccccc3)nn1)C2`, the activity, negative = inhibition is 2.14% [at 11.4 µM] (inactive).

`CSCC[C@H](NC(=O)c1nn(C)c(=O)c2ccccc12)c1nc2ccccc2[nH]1`: the AC50 result is “inactive”.

On to `COc1ccc(C(=O)c2c[nH]c(C(=O)NCc3cccs3)c2)cc1`, for which the AC50 entry was “inactive”.

In the case of `Cc1ccc(-c2[nH]n3c(=O)c4c(nc3c2C)CCCC4)cc1`, the AC50 was 25.1 µM (active).

Turning to `CCC(CC)c1nnc(NC(=O)c2cccc(S(=O)(=O)N3CCc4ccccc43)c2)s1`, the AC50 entry is “inactive”.

Take `COc1ccc(OCCNS(=O)(=O)c2ccc3oc4ccccc4c3c2)cc1`: the AC50 entry was “inactive”.

On to `CCc1ccc(C(=O)N2CCC(c3nc4ccccc4s3)CC2)cc1`, for which the AC50 entry was “inactive”.

For the molecule `C=CCSc1nc2ccccc2n1C(=O)/C=C/c1cc(OC)c(OC)c(OC)c1`, the AC50 entry was “inactive”.

For `N#CN(CC(N)=O)c1nc(N2CCCCC2)nc(N2CCCCC2)n1`, the AC50 was 14.1 µM (active).

Regarding `COc1ccc(NC(=O)c2cc(C(C)C)on2)cc1OC`, the AC50 entry was “inactive”.

For the molecule `Cc1ccc(C)n1NC(=O)c1ccccc1`, the AC50 entry was “inactive”.

In the case of `C#CCCCO/N=C1/C[C@@H](O)[C@@H](O)[C@@H]2[C@@H]3C(=O)N(CCC(=O)OCC)C(=O)[C@H]3CC[C@@H]12`, the activity, negative = inhibition is -5.32% [at 11.4 µM] (inactive).

`CC(Sc1nc(-c2ccccc2)cc(C(F)(F)F)n1)C(=O)N1CCCCC1` (stereo not drawn): the AC50 entry is “inactive”.

For `c1ccc2nc(C3=NCCN3)cnc2c1`, the AC50 entry is “inactive”.

Consider `COc1ncc2nc(-c3ccc(Cl)cc3)c(=O)n(-c3ccccc3)c2n1`, for which the AC50 result was “inactive”.

For the molecule `CNC(=O)CCc1nc(-c2ccc(C(C)(C)C)cc2)no1`, the AC50 result was “inactive”.

With `Cc1noc(C)c1C(=O)N1CCC[C@@]2(CCN(c3ncccn3)C2)C1`, the AC50 entry was “inactive”.

Consider `O=C(c1cccc(C(F)(F)F)c1)N1CCC(O)(CS(=O)(=O)Cc2ccccc2)CC1`, for which the AC50 result is “inactive”.

As to `CC1(C)N=C(N)N=C(N)N1CCCCc1ccccc1`, the AC50 was 3.16 µM (active).

For the molecule `O=C1CC(=O)N(CCc2ccc(F)cc2)C(=O)N1`, the AC50 result was “inactive”.

With `COc1cc(=O)n(C)c2c(OC[C@@H](O)C(C)(C)O)cccc12`, the AC50 result is “inactive”.

For `COc1ccccc1/C=C/C(=O)c1c2c(c(C)[nH]c1=O)CCCC2`, the AC50 entry was “inactive”.

For `FC(F)(F)c1ccccc1-c1nccc(NCc2cccs2)n1`, the AC50 was 25.1 µM (active).

On to `c1ccc(-c2nnc(SCCC3OCCCO3)o2)cc1`, for which the AC50 entry is “inactive”.

As for `CC(=O)NCCNc1ncnc2ccc(-c3ccccc3C(F)(F)F)cc12`, the AC50 was 20 µM (active).

With `Cc1cccc(Nc2ccccc2C(=O)O)c1C`, the activity, negative = inhibition is -1.23% [at 25.6 µM] (inactive).

As for `Cc1ccc(S(=O)(=O)/N=C2/NC(=O)/C(=C/c3cccnc3)S2)cc1`, the AC50 result was “inactive”.
